Inconclusive results are not listed. Activity calls are given as the source filed them. Unless noted, calls come from the whole dose curve; as a rule, active = well fitted curve in the direction sought with a large enough effect in the repeat runs; inconclusive = weak or mixed curves; inactive = no such curve, though single readings can be large; an effect the other way counts as inactive or inconclusive.
Assays:
[1] = target: Retinoic acid receptor RXR-alpha (Homo sapiens) (UniProt P19793); test: qHTS assay to identify small molecule agonists of the RXR signaling pathway (AID 1159527; calls by dose curve; note: nearly all actives have a fitted effect of over 35% in size)
Sequence of Retinoic acid receptor RXR-alpha (Homo sapiens) (P19793 whole entry, looked up): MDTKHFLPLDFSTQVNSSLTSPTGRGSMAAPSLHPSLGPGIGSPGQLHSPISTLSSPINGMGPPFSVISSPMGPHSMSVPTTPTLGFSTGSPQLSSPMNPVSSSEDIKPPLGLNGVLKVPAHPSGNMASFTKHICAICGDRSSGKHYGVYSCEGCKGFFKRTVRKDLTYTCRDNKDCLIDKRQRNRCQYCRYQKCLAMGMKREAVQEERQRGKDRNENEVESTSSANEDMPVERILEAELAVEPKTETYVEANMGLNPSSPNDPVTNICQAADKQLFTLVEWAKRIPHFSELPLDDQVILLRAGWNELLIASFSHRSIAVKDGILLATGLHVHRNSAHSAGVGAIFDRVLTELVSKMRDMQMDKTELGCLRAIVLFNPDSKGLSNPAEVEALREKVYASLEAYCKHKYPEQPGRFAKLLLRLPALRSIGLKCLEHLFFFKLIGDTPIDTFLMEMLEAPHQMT
In short: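 Agonist mode; 9-cis retinoic acid positive control. HEK 293T UAS-bla reporter cells, 2% charcoal-stripped FBS, 16 hr compound exposure at 37 C/5% CO2. LiveBLAzer B/G FRET substrate 2 hr RT; ex 405, em 460/530 nm.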

[2] = qHTS assay to identify small molecule agonists of the RXR signaling pathway - cell viability counter screen (AID 1159529); note: nearly all actives have a fitted effect of over 50% in size
In short: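 Luminescence from CellTiter-Glo (30 min, RT) measured viability in the same wells as the beta-lactamase reporter readout. Cells: GeneBLAzer RXR-alpha HEK 293T, 2% charcoal-stripped FBS. Compound exposure 16 hr, 37 C.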

[3] = qHTS assay to identify small molecule antagonists of the retinoid acid receptor (RAR) signaling pathway - cell viability counter screen (AID 1159551); note: nearly all actives have a fitted effect of over 35% in size
In short: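 Cells (C3RL4) are plated, incubated overnight, dosed with compound in DMSO, then given retinol at 1 uM final. After 6 h at 37 C, CellTiter-Glo is added and luminescence read following 30 min at room temperature.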

[4] = qHTS assay to identify small molecule antagonists of the retinoic acid receptor (RAR) signaling pathway (AID 1159552; note: nearly all actives have a fitted effect of over 50% in size)
In short: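 Luminescence from a RARE luciferase reporter in C3RL4 cells served as read-out. Cells received compounds together with 1 uM final retinol and incubated 6 hr at 37 C before detection reagent was added for 30 min at room temperature.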

[5] = qHTS assay to identify small molecule agonists of the retinoic acid receptor (RAR) signaling pathway (AID 1159553); settings: C3RL4 RARE luciferase reporter, agonist, 6 h; activation: at 73.3 µM (top of the series)
In short: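 Seed C3RL4 reporter cells at 1,000 per well and incubate overnight at 37 C. Add compounds in DMSO, incubate 6 hr. Add luciferase reagent, wait 30 min at room temperature, read luminescence.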

[6] = qHTS assay to identify small molecule antagonists of the estrogen related receptor (ERR) signaling pathway from Tox21 library - cell viability counter screen (AID 1224834); note: nearly all actives have a fitted effect of over 30% in size
In short: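 ERR cells, 2,000/well; 6 h settle at 37 C/5% CO2; pin-tool compound transfer in DMSO; 17.5 h at 37 C; CellTiter-Fluor, 30 min; fluorescence intensity.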

[7] = target: Luciferin 4-monooxygenase (Photinus pyralis) (UniProt P08659); test: qHTS assay to identify small molecule inhibitors of firefly luciferase (AID 1224835); note: nearly all actives have a fitted effect of over 25% in size
Sequence of Luciferin 4-monooxygenase (Photinus pyralis) (P08659 whole entry, looked up): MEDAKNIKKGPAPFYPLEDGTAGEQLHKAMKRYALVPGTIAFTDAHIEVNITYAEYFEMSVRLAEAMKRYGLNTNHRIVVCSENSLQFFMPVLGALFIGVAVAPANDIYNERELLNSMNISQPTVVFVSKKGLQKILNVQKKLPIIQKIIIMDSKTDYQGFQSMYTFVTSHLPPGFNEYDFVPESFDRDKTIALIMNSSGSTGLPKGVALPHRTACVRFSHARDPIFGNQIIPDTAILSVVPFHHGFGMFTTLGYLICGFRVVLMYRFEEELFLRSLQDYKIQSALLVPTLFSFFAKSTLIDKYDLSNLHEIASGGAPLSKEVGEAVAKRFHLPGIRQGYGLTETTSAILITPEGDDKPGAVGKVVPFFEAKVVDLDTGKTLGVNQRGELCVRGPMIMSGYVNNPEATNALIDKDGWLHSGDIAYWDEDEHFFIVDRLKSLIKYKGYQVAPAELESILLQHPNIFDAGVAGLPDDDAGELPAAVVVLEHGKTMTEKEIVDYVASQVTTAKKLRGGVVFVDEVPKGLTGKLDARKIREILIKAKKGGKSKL
In short: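 Quantitative HTS format; KM concentrations of both substrates. Purified P. pyralis FLuc activity quantified from luminescence images.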

[8] = qHTS assay to identify small molecule agonists of the constitutive androstane receptor (CAR) signaling pathway - cell viability counter screen (AID 1224836); note: nearly all actives have a fitted effect of over 45% in size
In short: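 Viability read-out: CellTiter-Fluor fluorescence after 23 h compound exposure at 37 C/5% CO2 in double-stable HepG2-CYP2B6-hCAR cells, with PK11195 present at 0.75 uM final; compounds tested in 15-point titration.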

[9] = qHTS assay to identify small molecule antagonists of the constitutive androstane receptor (CAR) signaling pathway - cell viability counter screen (AID 1224837); note: nearly all actives have a fitted effect of over 45% in size
In short: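 Viability was measured with CellTiter-Fluor in a HepG2 line carrying stably transfected hCAR and a CYP2B6-2.2kb construct. Cells were exposed for 23 hr at 37 C to 15 compound concentrations with 50 nM CITCO as agonist.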

[10] = qHTS assay to identify small molecule antagonists of the estrogen related receptor signaling pathway with the pleiotropic PPARgamma coactivator (PGC) from Tox21 10K library - cell viability counter screen (AID 1224840; active = well fitted cell-killing curve with a large enough effect in the repeat runs, not every such curve was filed as active; note: nearly all actives have a fitted effect of over 40% in size)
In short: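 Multiplexed viability counter screen in the PGC/ERR cell line: cells treated with DMSO-dissolved compounds for 17.5 hours at 37 C, then viability measured as CellTiter-Fluor fluorescence.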

[11] = qHTS assay to identify small molecule antagonists of the estrogen related receptor signaling pathway with the pleiotropic PPARgamma coactivator (PGC) from Tox21 10K library (AID 1224841; call rule not given here; note: actives are mostly falling curves and most rising ones were filed inactive; nearly all actives have a fitted effect of over 50% in size)
In short: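 Steps: plate 2,000 PGC/ERR cells per well; incubate 6 h at 37 C with 5% CO2; transfer compounds from DMSO stocks by pin tool; incubate 18 h at 37 C; add One-Glo; measure luminescence 30 min later.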

[12] = qHTS assay to identify small molecule agonists of the estrogen related receptor signaling pathway with the pleiotropic PPARgamma coactivator (PGC) from Tox21 10K library (AID 1224842); note: nearly all actives have a fitted effect of over 15% in size
In short: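 PGC/ERR reporter cells (NTP line) were seeded 2,000 per well, rested 6 h at 37 C/5% CO2, then pin-dosed with compounds in DMSO for 18 h at 37 C; luciferase read by One-Glo luminescence after 30 min at room temperature.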

[13] = target: Thyrotropin receptor (Homo sapiens) (UniProt P16473); test: qHTS assay to identify small molecule agonists of the thyroid stimulating hormone receptor (TSHR) signaling pathway (AID 1224843; calls by dose curve; note: nearly all actives have a fitted effect of over 45% in size)
Sequence of Thyrotropin receptor (Homo sapiens) (P16473 whole entry, looked up): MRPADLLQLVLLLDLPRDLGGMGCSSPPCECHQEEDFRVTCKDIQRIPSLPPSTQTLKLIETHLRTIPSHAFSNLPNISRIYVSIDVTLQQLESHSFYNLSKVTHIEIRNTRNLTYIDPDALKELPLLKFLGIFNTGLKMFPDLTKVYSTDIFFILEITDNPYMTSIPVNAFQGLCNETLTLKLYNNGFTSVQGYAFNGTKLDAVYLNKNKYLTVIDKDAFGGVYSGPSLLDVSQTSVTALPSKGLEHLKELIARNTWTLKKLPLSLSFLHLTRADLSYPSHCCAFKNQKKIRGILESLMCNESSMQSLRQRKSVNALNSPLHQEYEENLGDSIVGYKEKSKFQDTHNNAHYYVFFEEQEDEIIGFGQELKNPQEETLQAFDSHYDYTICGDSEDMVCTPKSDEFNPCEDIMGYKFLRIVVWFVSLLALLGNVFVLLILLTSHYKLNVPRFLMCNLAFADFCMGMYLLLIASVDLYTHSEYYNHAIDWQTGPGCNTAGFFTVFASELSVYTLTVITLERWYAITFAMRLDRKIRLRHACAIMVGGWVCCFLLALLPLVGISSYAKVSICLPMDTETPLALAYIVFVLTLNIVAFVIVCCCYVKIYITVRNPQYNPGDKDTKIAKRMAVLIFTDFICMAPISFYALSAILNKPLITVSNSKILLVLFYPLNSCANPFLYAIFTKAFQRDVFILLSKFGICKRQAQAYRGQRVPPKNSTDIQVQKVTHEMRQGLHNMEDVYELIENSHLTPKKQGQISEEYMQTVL
In short: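 Using 15 concentrations per compound in triplicate, cAMP production was monitored in TSHR-HEK293 cells after 30 min compound incubation at RT; HTRF reagents followed, with fluorescence intensity recorded after 1 h.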

[14] = qHTS assay to identify small molecule agonists of the hypoxia (HIF-1) signaling pathway - cell viability counter screen (AID 1224844; calls by dose curve; note: nearly all actives have a fitted effect of over 50% in size)
In short: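 Cytotoxicity was measured in parallel with the HRE-driven beta-lactamase readout: after 17 hrs of compound exposure at 37C, HRE-bla ME-180 cells received CellTiter-Glo and luminescence was recorded 30 min later.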

[15] = qHTS assay to identify small molecule agonists of H2AX (AID 1224845; active = well fitted activation curve with a large enough effect in the signal ratio in the repeat runs, not every such curve was filed as active; the % refers to the signal ratio)
In short: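 Wild-type CHO-K1 cells plated overnight, then exposed 3 hr at 37C to compounds at 15 concentrations (0.76% DMSO). Lysed, then HTRF anti-pH2AX(S139)-cryptate/anti-H2AX-d2 detection after 24 hr at room temperature; emissions 665 and 620 nm.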

[16] = qHTS assay to identify small molecule agonists of the hypoxia (HIF-1) signaling pathway (AID 1224846; active = well fitted activation curve with a large enough effect in the signal ratio in the repeat runs, not every such curve was filed as active; the % refers to the signal ratio)
In short: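 Compounds from the Tox21 10K library, dissolved in DMSO, are tested for induction of a hypoxia response element–controlled beta-lactamase reporter in ME-180 cells. Exposure lasts 17 hrs at 37C after a 5 hr settling period, followed by CCF4-AM FRET substrate.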

[17] = qHTS assay to identify small molecule agonists of H2AX - cell viability counter screen (AID 1224847; calls by dose curve; note: top concentration of the series differs between compounds; nearly all actives have a fitted effect of over 30% in size)
In short: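 CHO-K1 wt, 1000 cells/well, o/n 37C; cpds 15 conc, 3 h 37C, 0.76% DMSO; CellTiter-Glo, 30 min RT, luminescence.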

[18] = qHTS assay to identify small molecule antagonists of the estrogen related receptor (ERR) signaling pathway from Tox21 library (AID 1224848); note: nearly all actives have a fitted effect of over 50% in size
In short: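 Tox21 10K compounds in DMSO tested for ERR pathway antagonism in NTP's ERR cell line; 18 h, 37 C exposure; ONE-Glo luminescence.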

[19] = target: Nuclear receptor subfamily 1 group I member 3 (Homo sapiens) (UniProt Q14994); test: qHTS assay to identify small molecule antagonists of the constitutive androstane receptor (CAR) signaling pathway (AID 1224838);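 note: HepG2 cells stably expressing hCAR with CYP2B6 luciferase reporter stimulated by CITCO; nearly all actives have a fitted effect of over 40% in size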
Sequence of Nuclear receptor subfamily 1 group I member 3 (Homo sapiens) (Q14994 whole entry, looked up): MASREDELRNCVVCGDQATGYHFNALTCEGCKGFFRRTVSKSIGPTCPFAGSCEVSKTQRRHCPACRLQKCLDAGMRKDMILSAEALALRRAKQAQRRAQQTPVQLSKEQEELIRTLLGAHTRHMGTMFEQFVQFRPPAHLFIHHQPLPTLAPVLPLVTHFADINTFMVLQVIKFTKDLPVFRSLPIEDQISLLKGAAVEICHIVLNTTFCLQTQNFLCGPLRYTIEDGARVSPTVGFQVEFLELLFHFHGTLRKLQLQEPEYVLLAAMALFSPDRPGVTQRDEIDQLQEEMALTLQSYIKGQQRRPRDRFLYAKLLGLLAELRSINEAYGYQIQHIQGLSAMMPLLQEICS
In short: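 Antagonist mode used CITCO at a final 50 nM to activate CAR in human hepatoma HepG2 cells carrying stable hCAR and a 2.2 kb CYP2B6 promoter-luciferase construct. Compounds were tested at 15 concentrations over 24 h, with luminescence as the end point.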

[20] = target: Nuclear receptor subfamily 1 group I member 3 (Homo sapiens) (UniProt Q14994); test: qHTS assay to identify small molecule agonists of the constitutive androstane receptor (CAR) signaling pathway (AID 1224839); note: nearly all actives have a fitted effect of over 15% in size
In short: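 Luminescence read-out (ONE-Glo, 30 min, room temperature) from double-stable HepG2-CYP2B6-hCAR cells exposed 24 h to 15-point compound series in presence of 0.75 uM PK11195 final.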
% is set by controls: 0 for no effect and ±100 for the full control effect.

FC(F)(F)c1ccc(Cl)cc1Cl
active: activation [5] 0.481%
inactive: Potency [1] | outcome [2] | outcome [3] | Potency [4] | Potency [6] | Potency [7] | outcome [8] | Potency [9] | outcome [10] | Potency [11] | outcome [12] | outcome [13] | outcome [14] | outcome [15] | outcome [16] | Potency [17] | Potency [18]

CC(Cl)COP(=O)(OCC(C)Cl)OCC(C)Cl (stereo not drawn)
inactive: Potency [1] | outcome [2] | outcome [3] | Potency [4] | Potency [5] | Potency [6] | Potency [7] | outcome [8] | Potency [9] | Potency [19] | outcome [10] | Potency [11] | outcome [12] | outcome [13] | outcome [14] | outcome [15] | outcome [16] | Potency [17] | Potency [18]

Oc1ccccc1Cc1ccccc1O
inactive: Potency [1] | outcome [2] | outcome [3] | Potency [4] | Potency [5] | Potency [6] | Potency [7] | outcome [8] | Potency [9] | Potency [19] | outcome [10] | Potency [11] | outcome [12] | outcome [13] | outcome [14] | outcome [15] | outcome [16] | Potency [17] | Potency [18]

CCCCOC(=O)[C@@H](C)Oc1ccc(Oc2ccc(C(F)(F)F)cn2)cc1
inactive: Potency [1] | outcome [2] | outcome [3] | Potency [4] | Potency [5] | Potency [6] | Potency [7] | outcome [8] | Potency [9] | Potency [19] | Potency [20] | outcome [10] | outcome [14] | outcome [16]

C=CCOc1c(Br)cc(Br)cc1Br
inactive: Potency [1] | outcome [2] | outcome [3] | Potency [4] | Potency [5] | Potency [6] | Potency [7] | outcome [8] | Potency [9] | Potency [19] | outcome [10] | Potency [11] | outcome [12] | outcome [15] | outcome [16] | Potency [17] | Potency [18]

O=C(COCCOCCOCC(=O)Nc1c(I)cc(I)c(C(=O)O)c1I)Nc1c(I)cc(I)c(C(=O)O)c1I
inactive: Potency [1] | outcome [2] | outcome [3] | Potency [4] | Potency [5] | Potency [6] | Potency [7] | outcome [8] | Potency [9] | outcome [10] | Potency [11] | outcome [12] | outcome [13] | outcome [14] | outcome [15] | outcome [16] | Potency [17] | Potency [18]

NC(=O)NC(=O)Cc1ccccc1
inactive: Potency [1] | outcome [2] | outcome [3] | Potency [4] | Potency [5] | Potency [6] | Potency [7] | outcome [8] | Potency [9] | outcome [10] | Potency [11] | outcome [12] | outcome [13] | outcome [14] | outcome [15] | outcome [16] | Potency [17] | Potency [18]

CCCCCCCCCCCCCCCC(=O)NCCO
inactive: Potency [1] | outcome [2] | outcome [3] | Potency [4] | Potency [5] | Potency [6] | Potency [7] | outcome [8] | Potency [9] | Potency [19] | outcome [10] | Potency [11] | outcome [12] | outcome [13] | outcome [14] | outcome [15] | Potency [17] | Potency [18]

Nc1ccc(/C=C/c2ccc(N)cc2S(=O)(=O)O)c(S(=O)(=O)O)c1
inactive: activation [1] 6.35% [at 0.29 µM] | activity change, negative = cytotoxicity [2] 1.24% [at 0.29 µM] | activity change, negative = cytotoxicity [3] 2.39% [at 0.349 µM] | activity, negative = inhibition [4] 3.51% [at 0.349 µM] | activation [5] -0.705% [at 0.756 µM] | viability change, negative = cytotoxic [6] 2.37% [at 0.349 µM] | activity change, negative = inhibition [7] 0.257% [at 0.435 µM] | viability change, negative = cytotoxic [8] 6.71% [at 0.349 µM] | activity change, negative = cytotoxicity [9] 10.1% [at 0.349 µM] | activity, negative = inhibition [19] -20.1% [at 0.349 µM] | viability change, negative = cytotoxic [10] 2.38% [at 0.349 µM] | activity change, negative = cytotoxicity [14] -0.74% [at 0.29 µM] | activation (H2AX phosphorylation) [15] -0.0976% [at 0.582 µM] | activation [16] -0.978% [at 0.291 µM] | activity change, negative = cytotoxicity [17] 3.7% [at 0.582 µM] | activity, negative = inhibition [18] 4.28% [at 0.349 µM]

CCC(C)(C)C1CCC(=O)CC1
inactive: Potency [1] | outcome [2] | outcome [3] | Potency [4] | Potency [5] | Potency [6] | Potency [7] | outcome [8] | Potency [9] | outcome [10] | Potency [11] | outcome [12] | outcome [13] | outcome [14] | outcome [16] | Potency [17] | Potency [18]

CCc1nccnc1C
inactive: Potency [1] | outcome [2] | outcome [3] | Potency [4] | Potency [5] | Potency [6] | Potency [7] | outcome [8] | Potency [9] | outcome [10] | Potency [11] | outcome [12] | outcome [13] | outcome [15] | outcome [16] | Potency [17] | Potency [18]

NS(=O)(=O)c1cc2c(cc1Cl)NC(CC1CCCC1)NS2(=O)=O (stereo not drawn)
inactive: Potency [1] | outcome [2] | outcome [3] | Potency [4] | Potency [5] | Potency [6] | Potency [7] | outcome [8] | Potency [9] | Potency [20] | outcome [10] | outcome [13] | outcome [14] | Potency [17]

CC(=O)N1CCN(c2ccc(O)cc2)CC1
inactive: Potency [1] | outcome [2] | outcome [3] | Potency [4] | Potency [5] | Potency [6] | Potency [7] | outcome [8] | Potency [9] | Potency [20] | outcome [10] | outcome [13] | outcome [14] | outcome [16] | Potency [17]

O=C(CN1CCN(Cc2ccc3c(c2)OCO3)CC1)N1c2ccccc2Sc2ccccc21
inactive: Potency [1] | outcome [2] | outcome [3] | Potency [4] | Potency [5] | Potency [6] | Potency [7] | outcome [8] | Potency [9] | Potency [19] | outcome [10] | outcome [13] | outcome [14] | outcome [15] | outcome [16] | Potency [17]

CCCCCCCCOC(C)=O
inactive: Potency [1] | outcome [2] | outcome [3] | Potency [4] | Potency [5] | Potency [6] | Potency [7] | outcome [8] | Potency [9] | outcome [10] | Potency [11] | outcome [12] | outcome [13] | outcome [14] | outcome [16] | Potency [17] | Potency [18]

— PubChem BioAssay (Tox21)
